# High-throughput results from PubChem.
# Hits are enriched below; roughly 1.5% of the tested compounds scored in any of these assays.
# CRFBP-R2 agonist: agonists of CRF-BP/CRF-R2 complex, primary screen, cell-based, HEK293, calcium dye fluorescence, uHTS; calcium dye fluorescence (FLIPR); percent of saturating CRF peptide response; activation, % at 13.2 µM; actives 0.46% (n = 350,000); AID 588473, 2011;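 active means activation of at least 50%, plus an integration ratio under a set limit after plate pattern correction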
# CRFR2-BP antag: antagonists of CRF-BP/CRF-R2 complex, primary screen, cell-based, HEK293, calcium dye fluorescence, uHTS. CRF-induced calcium fluorescence. inhibition, % at 11.8 µM. actives 0.59% (n = 350,000);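 active means inhibition of the ligand-induced calcium signal above about 50% at the single tested concentration, limit read from the data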
# IDE cell activ: human IDE activators in live cells, primary screen, fluorescence polarization, HEK cells, FAbeta-B substrate; Insulin-degrading enzyme (Homo sapiens), P14735; FAbeta-B cleavage; 0% vehicle, 100% cell-free pure enzyme wells; activation, % at 5.96 µM; actives 0.073% (n = 340,000); AID 493087, 2011;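 active means activation above the mean of all tested compounds plus 3 SD, set per screening campaign, cut at about 17% in these data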
# Target sequence (P14735 whole entry, looked up): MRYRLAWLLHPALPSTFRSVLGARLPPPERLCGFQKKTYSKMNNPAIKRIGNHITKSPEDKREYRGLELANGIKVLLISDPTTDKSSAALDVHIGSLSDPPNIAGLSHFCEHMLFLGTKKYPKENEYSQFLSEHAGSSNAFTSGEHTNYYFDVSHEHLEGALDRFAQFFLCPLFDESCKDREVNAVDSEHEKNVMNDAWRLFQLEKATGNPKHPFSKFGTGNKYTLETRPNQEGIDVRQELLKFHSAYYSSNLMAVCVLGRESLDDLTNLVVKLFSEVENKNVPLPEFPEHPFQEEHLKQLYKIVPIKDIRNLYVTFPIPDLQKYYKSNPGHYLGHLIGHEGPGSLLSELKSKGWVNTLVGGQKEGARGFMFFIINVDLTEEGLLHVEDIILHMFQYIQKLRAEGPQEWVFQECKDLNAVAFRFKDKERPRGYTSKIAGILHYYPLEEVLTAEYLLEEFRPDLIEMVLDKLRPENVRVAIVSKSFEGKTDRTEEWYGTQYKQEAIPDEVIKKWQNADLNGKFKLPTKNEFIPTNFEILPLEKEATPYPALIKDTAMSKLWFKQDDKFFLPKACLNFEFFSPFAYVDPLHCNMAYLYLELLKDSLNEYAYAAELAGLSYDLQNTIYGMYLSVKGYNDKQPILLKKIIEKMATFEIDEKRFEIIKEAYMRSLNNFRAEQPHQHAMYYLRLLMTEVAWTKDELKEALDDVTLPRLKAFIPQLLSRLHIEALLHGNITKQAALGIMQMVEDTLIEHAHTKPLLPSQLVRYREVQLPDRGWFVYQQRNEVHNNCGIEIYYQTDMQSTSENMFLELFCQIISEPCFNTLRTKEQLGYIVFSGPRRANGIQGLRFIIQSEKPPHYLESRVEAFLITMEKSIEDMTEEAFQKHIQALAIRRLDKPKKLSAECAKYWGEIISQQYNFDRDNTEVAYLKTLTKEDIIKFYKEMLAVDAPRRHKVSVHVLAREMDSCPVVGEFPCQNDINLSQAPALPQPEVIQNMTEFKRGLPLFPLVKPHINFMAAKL
# RTF Ca sens inh: cardiac RTF calcium sensitivity inhibitors, primary screen, biochemical, IANBD-TnC fluorescence, EC70 calcium. AID 493244, 2011. Troponin I, cardiac muscle (Homo sapiens) + Troponin T, cardiac muscle (Homo sapiens) + …. IANBD-labeled cardiac RTF, Ca2+ fluorescence. inhibition, % at 7.15 µM. actives 0.12% (n = 340,000);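 active means inhibition above the mean inhibition of all tested compounds plus 3 SD, cut at about 17% in these data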;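 further: assay run at fixed EC70 calcium of 1.6 mM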
# cardiac RTF act: cardiac RTF calcium sensitivity activators, primary screen, biochemical, IANBD-TnC fluorescence, EC20 calcium | Troponin I, cardiac muscle (Homo sapiens) + Troponin T, cardiac muscle (Homo sapiens) + … | IANBD-labeled TnC RTF fluorescence at EC20 calcium; 0% EC20 calcium, 100% full calcium | activation, % at 7.2 µM | actives 0.24% (n = 340,000) | AID 493008, 2010;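 active means activation above the mean over all tested compounds plus 3 SD, cut at about 30% in these data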;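 further: rise in fluorescence read as greater calcium sensitivity of cardiac thin filaments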
# IDE cell inh: human IDE inhibitors in live cells, primary screen, fluorescence polarization, HEK cells, FAbetaB substrate; actives 0.41% (n = 320,000); inhibition, % at 5.59 µM; FAbetaB cleavage; AID 434962, 2010; Insulin-degrading enzyme (Homo sapiens), P14735;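 active means percent inhibition above the average of all tested compounds plus 3 SD, set per screening campaign, cut at about 16% in these data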;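 further: IDE supplied by intact live HEK cells; FP after avidin binding of uncleaved biotin substrate so inhibition keeps polarization high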
# Hits are given with their value; - = inactive; . = no result shown.
SMILES,CRFBP-R2 agonist,CRFR2-BP antag,IDE cell activ,RTF Ca sens inh,cardiac RTF act,IDE cell inh
COc1ccc(C2C(C#N)=C(N)SC(N)=C2C#N)cc1OC,-,-,-,-,36,-
COc1ccc(NS(=O)(=O)c2ccc(N)cc2)nn1,.,.,.,.,.,-
COc1cccc(CN2C(=NC(=O)C3CC3)SC3CS(=O)(=O)CC32)c1 (centres undefined),-,-,-,-,-,-
O=C(Nc1ccccc1C(=O)N1CCOCC1)c1ccncc1,-,102.0,-,-,-,-
CC[C@H](C)[C@H](NC(=O)OCc1ccccc1)C(=O)OCC(=O)N1CCN(c2ccc(OC)cc2)CC1,-,-,-,-,-,.
O=C(O)c1ccc(COc2ccc3c(c2)CCC3)cc1,-,-,-,-,-,-
CCOC(=O)C1(Cc2cccc(Cl)c2)CCCN(C(=O)CCN2CCCC2=O)C1 (centres undefined),.,.,-,-,-,-
CNC(=O)c1c(NC(=O)c2ccc(S(=O)(=O)N(C)c3ccccc3)cc2)sc2c1CCN(C(C)C)C2,160,-,.,.,.,-
COc1ccc(N/N=C(/N=Nc2nc(C)cc(=O)[nH]2)c2ccccc2)cc1,-,56.6,-,-,-,-
Cc1ccc(S(=O)(=O)N2CCOCC2)cc1C(=O)NC1CCN(Cc2ccccc2)CC1,-,56.3,-,-,-,.
CCCOc1ccccc1C(=O)Nc1ccc(S(=O)(=O)N2CCN(C)CC2)cc1,-,-,-,-,-,-
COC(=O)c1c(NC(=O)CC2Nc3ccccc3NC2=O)sc(C)c1C (centres undefined),-,53,-,-,-,-
Cc1ccc(C(=O)O)cc1-c1ccc(C=C2C(=O)c3ccccc3C2=O)o1,74.6,-,-,-,-,-
CSc1ccccc1C(=O)N1CCN(S(=O)(=O)c2sc(C(=O)O)c(C)c2C(=O)O)CC1,-,84.3,-,-,-,-
Cc1c(C(=O)O)sc(S(=O)(=O)N2CCN(C(=O)Cc3ccccc3)CC2)c1C(=O)O,-,-,-,-,-,.
COc1ccccc1NS(=O)(=O)c1ccc(N/N=C/c2c(C)nn(-c3ccccc3)c2N2CCCC2)c([N+](=O)[O-])c1,-,55.7,-,-,-,-
COc1ccc(-c2cc(C(=O)NC3CCCC3)c3ccccc3n2)cc1OC,-,97,-,-,-,-
CCOc1cc(/C=C2\CCCc3c2nc2ccccc2c3C(=O)O)ccc1OC,201.0,-,-,-,-,-
COc1ccccc1CN1C[C@@H]2C[C@@H](c3ccc(C)cc3)N3CCC[C@@]23C1=O,-,-,-,-,-,-
C/[N+]([O-])=C\C1C(=O)CC(C)(C)CC1=O,-,53.4,-,-,-,-
O=C(C1CCCN(S(=O)(=O)c2cccc3cccnc23)C1)N1CCN(c2ccc(F)cc2)CC1 (centres undefined),-,79.0,-,-,-,-
O=C(CCNS(=O)(=O)c1cccc(C(F)(F)F)c1)NCc1ccco1,-,-,-,-,-,-
CC1CCCN(S(=O)(=O)c2ccc(CN3C(=O)c4cccnc4C3=O)cc2)C1 (centres undefined),-,-,-,-,-,-
Nc1ccc2nc(-c3ccccc3)cnc2c1,66.2,-,-,-,-,-
Cc1ccc(Oc2ccc(C(=O)NCc3ccncc3)cc2)cc1,-,79,-,-,-,.
SMILES,CRFBP-R2 agonist,CRFR2-BP antag,IDE cell activ,RTF Ca sens inh,cardiac RTF act,IDE cell inh
CCC(C(=O)N1CCC(N2CCCCC2)CC1)n1nc(C)c2sc3ccccc3c2c1=O (centres undefined),-,-,-,-,-,-
CN(C)S(=O)(=O)c1cccc(C(=O)NC2CCCc3ccccc32)c1 (centres undefined),-,-,-,-,-,-
Cc1ccc(S(=O)(=O)N(CC(=O)Nc2ccccc2C(=O)O)c2ccc(Cl)cc2)cc1,-,50.6,-,-,-,-
CC(C)c1ccc(/C=C/C(=O)NC(=S)NN2CCOCC2)cc1,-,-,-,-,-,.
CN(CC(=O)NCCc1ccc(S(N)(=O)=O)cc1)CC(=O)Nc1cccc(F)c1,-,-,-,-,-,.
Cc1ccc(C)c(NC(=S)NCCCN2CCOCC2)c1,-,125.5,-,-,-,-
CC[N+]1(C)CCC(O)(/C=C/c2ccccc2)C(C(=O)/C=C/c2ccccc2)C1 (centres undefined),-,-,-,-,-,.
CC1COc2ccccc2N1S(=O)(=O)c1ccc(Cl)cc1 (centres undefined),-,-,-,-,-,-
O=C1CC2CS(=O)(=O)CC2N1c1ccc(Oc2ccccc2)cc1 (centres undefined),-,121.3,-,-,-,-
Cc1ccc(S(=O)(=O)N2c3ccccc3OCC2c2ccccc2)cc1 (centres undefined),-,50,-,-,-,-
CC(=O)c1cccc(Nc2cc(C)nc3c(C)cccc23)c1,-,109.3,-,-,-,-
Cc1ccc(NC(=O)Cc2nnc(SCC(=O)NC3=NCCS3)n2C)cc1,-,-,-,-,-,-
CCOc1cc(/C=N\NC(=O)C2C(=O)NCC2c2ccccc2)ccc1OC (centres undefined),56,-,-,-,-,-
CCc1ccc(-c2nc(CN3CCC(C(=O)N4CCN(c5ccccc5)CC4)CC3)c(C)o2)cc1,312.7,-,-,-,-,-
O=[N+]([O-])c1ccc2[nH]c(=S)sc2c1,-,58.5,-,-,-,.
CCC1CCCCN1S(=O)(=O)c1ccc(C(=O)Nc2nnc(-c3ccccc3Cl)o2)cc1 (centres undefined),126,-,-,-,-,-
Cc1cc(C(=O)COC(=O)C2=COCCO2)c(C)n1-c1ccccc1,-,-,-,-,-,-
C/C=C(\C)C(=O)OC1CC(C)(C)C[C@H]2C3=CC[C@@H]4[C@@]5(C)CCC(O[C@@H]6O[C@@H](C(=O)O)[C@@H](O)C(O[C@@H]7OC[C@H](O)[C@@H](O)[C@@H]7O[C@@H]7OC(CO)C(O)[C@@H](O)[C@@H]7O)C6O[C@@H]6OC(CO)C(O)C(O)C6O)[C@@](C)(CO)[C@@H]5CC[C@]4(C)[C@]3(C)CC(O)[C@@]12CO (some centres undefined),78.2,-,-,-,-,-
